What is called inhibition is the relative decrease from the control value, in per cent.

The campaign covered roughly 330,000 compounds. About 1,900 (0.58%) were called active. Inconclusive results (about 4%) are left out. Not all results are given here. Entries with a potency or affinity are not part of this list. A number with no mark means an inactive call. Cut-off read from the data, not from the text of the source: inconclusive = inhibition above about 70% without an active follow-up result; inactive = below that.

A short description of this test: M. tuberculosis growth inhibition, HTS (AID 449762).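 Note: bacterial growth assessed after seven days of incubation.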 To be noted: M. tuberculosis H37Rv growth inhibition, 7H9 media; at 25 µM; stronger effect = higher value.
Consider `Cc1cc(C(=O)CSc2nnc(N)s2)c(C)n1CCc1ccc(Cl)cc1`, for which the inhibition is 9.47%. As for `Cc1cc(C(=O)CSc2nnnn2C)c(C)n1CCc1ccc(Cl)cc1`, the inhibition was 4.63%. Turning to `COc1ccc(/C=N/Nc2nc(N3CCCC3)nc(N3CCCC3)n2)cc1`, the inhibition was -3.33%. For the compound `Oc1ccc(/C=N/Nc2cc(N3CCCC3)nc(N3CCCC3)n2)cc1`, the inhibition was 4.32%. `CCN(CC)C(=O)CSc1nc2[nH]ncc2c(=O)[nH]1`: the inhibition was -0.87%.

For the compound `Cc1ccc(C)c2c1[nH]c1ccccc12`, the inhibition is 6.73%. As to `COc1cc2[nH]c3ccccc3c2cc1C`, the inhibition was -8.31%. Regarding `O=c1oc(CCO)cc2ccc(Br)cc12`, the inhibition is 9.08%. Next, `COc1ccccc1NC(=O)c1c[nH]c2ccccc12`: 0.76%; `O=C(CCN1C(=O)/C(=C/C=C/c2ccccc2)SC1=S)Nc1ccccn1`: -4.47%. On to `Cc1ccc(/C=C2\SC(=S)N(CCCC(=O)Nc3ccccn3)C2=O)cc1`, for which the inhibition is 0.58%.

In the case of `O=C(CCN1C(=O)/C(=C/c2ccccc2Cl)SC1=S)N1CCOCC1`, the inhibition was 69%. Next, `CN1CCN(C(=O)CCN2C(=O)/C(=C/c3ccccc3Cl)SC2=S)CC1`: 49.8%; `COC(=O)c1ccc(NC(=S)NC(=O)c2cccnc2)cc1`: -0.36%. `COc1ccccc1-n1c(O)c(C=NCCN2CCNCC2)c(=O)[nH]c1=O`: the inhibition is -7.53%.

In the case of `COC(=O)c1ccc(NC(=O)c2ccc3nccnc3c2)cc1`, the inhibition was -7.47%. Next, `CCN(CC)S(=O)(=O)c1ccc(S(=O)(=O)Nc2c(C)nn(C)c2C)cc1`: -5.92%.

Turning to `COc1ccc(-c2c(C(F)(F)F)oc3cc(OCC(=O)Nc4ccccc4C(F)(F)F)ccc3c2=O)cc1OC`, the inhibition was 10.6%. Next, `CSc1nncc(-c2ccccc2)n1`: -0.45%; `O=C(Cc1ccc(F)cc1)N1CCC(N2CCC(C(=O)N3CCOCC3)CC2)CC1`: 4.87%. Regarding `CCCCn1nnc(NC(=O)CCC)n1`, the inhibition was -12.6%.

`OC1(c2ccccc2)CCN(Cc2ccccc2)C2CCCCC21` (configuration not stated): the inhibition was -3.63%. For the compound `OC(c1ccccc1)C1CN(Cc2ccccc2)CCC1(O)c1ccccc1` (configuration not stated), the inhibition was 2.62%.

As for `CN1C(C(=O)NCc2ccc(OC(F)(F)F)cc2)CC2Cn3c(nc4ccccc43)C21` (configuration not stated), the inhibition was -3.09%. With `CN1C(C(=O)NCc2ccc(OC(F)(F)F)cc2)CC2Cn3c(nc4cc5ccccc5cc43)C21` (configuration not stated), the inhibition was 57.5%. For the compound `Cc1ccc(S(=O)(=O)N[C@H](C(=O)N2CCC(C(=O)N[C@@H](CCC(N)=O)C(=O)O)CC2)C(C)C)cc1`, the inhibition was -8.96%. In the case of `CN1CCN2c3ncccc3Cc3ccccc3[C@@H]2C1` it was 8.88%; in that of `CN1CCN2c3ncccc3Cc3ccccc3C2C1` (configuration not stated), -1.61%. In the case of `O=C(c1cc(C(=O)N2CCOCC2)c2nc3ccccc3n2c1)c1ccccc1O` it was 1.28%. With `COc1ccc(C(=O)CSc2nnc(CNc3ccc(C)cc3C)o2)cc1`, the inhibition was -7.42%.

As for `COc1ccc(C(=O)CSc2nnc(CNc3ccc(F)cc3)o2)cc1`, the inhibition was 15.6%.

Turning to `C=CCNC(=O)COC(=O)c1ccc(Sc2nncn2C)c([N+](=O)[O-])c1`, the inhibition was -2.55%.

For the compound `COc1ccc(CC(=O)N(Cc2ccccc2)c2ccc(C)cc2)cc1S(=O)(=O)N1CCOCC1`, the inhibition was 4.3%. On to `CCOC(=O)CCc1cnccc1-c1cccc(OC)c1O`, for which the inhibition was 4.79%. In the case of `CCCN1C(=O)N(c2cccc(C)c2)C(C)(O)CC1(C)C` (configuration not stated) it was 0.42%; in that of `O=C(c1cccc(C(F)(F)F)c1)N1CCN(C2CCCCC2)CC1`, 6.41%; in that of `CC[N+](C)(C)CC/C=C1/c2ccccc2Sc2ccc(Cl)cc21`, -9.06%.

Consider `CN(C)CC/C=C1/c2ccccc2Sc2ccc(Cl)cc21`, for which the inhibition is 39%.

As for `CN(CCOc1ccc(-c2ccn(S(=O)(=O)c3ccc(Cl)cc3)n2)cc1)c1ccccn1`, the inhibition was 7.05%. Take `Cc1ccc(-c2noc(CCC(=O)N3CCCc4ccccc43)n2)cc1`: the inhibition is 6.56%.

As to `CCOC(=O)c1c(NC(=O)COC(=O)Cc2n[nH]c(=O)c3ccccc23)sc(C(=O)NC)c1C`, the inhibition was -12.1%.

Consider `O=[N+]([O-])c1cccc(-c2nc(-c3cccs3)c(-c3cccs3)[nH]2)c1`, for which the inhibition is 1.58%. `O=[N+]([O-])c1cccc(-c2nc(-c3ccccc3)c(-c3cccs3)[nH]2)c1`: the inhibition is 1.45%. In the case of `CN(C)c1ccc(C=C2C(=O)OC(C)(C)OC2=O)cc1` it was 2.97%; in that of `CC1=NN(c2ccccc2)C(=O)/C1=C/c1ccc[nH]1`, 1.35%; in that of `COc1cc2cc(Oc3ccc4ccc(=O)oc4c3)c(=O)oc2cc1O[C@@H]1O[C@H](CO)[C@@H](O)[C@H](O)[C@H]1O`, -3.36%.

With `CC(C)(C)C1CCC2(CC1)Nc1cccc3cccc(c13)N2`, the inhibition is 28.8%. Consider `c1cc2c3c(cccc3c1)NC1(CCCCC1)N2`, for which the inhibition was -8.51%.

With `Cc1cc(C(=O)N2CCN(Cc3ccccc3)CC2)on1`, the inhibition is 4.33%. Take `CN1C(=O)N(C)C2(c3ccccc3)Nn3c(s/c(=C/c4ccccc4F)c3=O)=NC12c1ccccc1` (configuration not stated): the inhibition is 1.37%.

`CCCC(C)C(=O)Nc1ccccc1C(=O)OCC` (configuration not stated): the inhibition was -6.12%. `COc1ccc(C2C(C#N)=C(C)NC3=C2C(=O)CC(C)(C)C3)cc1` (configuration not stated): the inhibition was 2.98%. Take `CC1=C(C#N)C(c2cccnc2)C2=C(CC(c3ccc(Cl)cc3)CC2=O)N1` (configuration not stated): the inhibition was 49.6%.

Turning to `Cc1ccc(C[n+]2ccccc2)cc1`, the inhibition was -0.58%.

Regarding `Cc1nc2ccccn2c1P(=Nc1ccccc1)(N(C)C)N(C)C`, the inhibition is -7.51%. On to `COC(=O)[C@@H]1C[C@@]2(O)[C@@H](O)[C@@H](O)[C@@H](O)C[C@H]2N1Cc1ccc(C(F)(F)F)cc1`, for which the inhibition was -13%.

With `CCOC(=O)c1ccc(-c2c(-c3ccc4c(c3)OCO4)noc2-c2ccsc2)cc1F`, the inhibition is 7.75%. `CCOC(=O)c1ccc(-c2c(-c3cc(OC)c(OC)c(OC)c3)noc2C)cc1F`: the inhibition is 8.43%. For the compound `CCCOc1ccc(N2CC(C(=O)Nc3ncccc3C)CC2=O)cc1` (configuration not stated), the inhibition is 25.7%.

`O=C1CCc2cc(S(=O)(=O)NC(Cc3ccccc3)C(=O)NCCC3=CCCCC3)ccc2N1` (configuration not stated): the inhibition is -6.41%.

As to `COc1ccccc1Cn1c(=S)[nH]c2cc(C(=O)NCC3CCCO3)ccc2c1=O` (configuration not stated), the inhibition was 2.37%. In the case of `CC(=O)Nc1scc(C)c1-c1nc2ccccc2s1`, the inhibition is 26%. With `CC(=O)N1CCc2c(sc(NC(=O)C3CC3)c2-c2nc3ccccc3s2)C1`, the inhibition is 15.3%.

As to `Cc1ccccc1NC(=O)Cn1c(C)nc2ccc(NC(=O)C3CC3)cc2c1=O`, the inhibition was 2.87%.

In the case of `NS(=O)(=O)c1ccc(N2N=C(c3ccccc3)CC2c2ccccc2)cc1` (configuration not stated), the inhibition was 16.9%. Consider `NS(=O)(=O)c1ccc(N2N=C(c3ccccc3)CC2c2ccc(F)cc2)cc1` (configuration not stated), for which the inhibition was 12.8%. Turning to `O=C(O)c1ccccc1C(=O)NCCc1c(C(=O)O)[nH]c2ccc(Cl)cc12`, the inhibition was 7.67%. On to `COc1cccc(NC(=O)CSc2nc3ccccc3c(=O)n2CCCC(=O)NCCCN2CCOCC2)c1`, for which the inhibition was -10.7%. `CCOC(=O)c1ccc(NC(=O)Nc2ccc(F)cc2)cc1`: the inhibition is 0.77%.

In the case of `CCOC(=O)c1ccc(NC(=S)NCCc2ccc(OC)c(OC)c2)cc1`, the inhibition is 47.4%. Regarding `O=C(O)C1CCN(c2ccc(S(=O)(=O)N3CCOCC3)cc2[N+](=O)[O-])CC1`, the inhibition is -9.82%. In the case of `Cn1cnc(C(=O)NC2CCN(C(=O)OC(C)(C)C)CC2)c1C(=O)NC1CCN(C(=O)OC(C)(C)C)CC1`, the inhibition is -7.54%. Turning to `CC(C)Cn1c(N2CCN(C(=O)c3cccs3)CC2)nc2ccccc21`, the inhibition is -9%. In the case of `CCn1c(N2CCN(C(=O)/C=C/c3ccccc3)CC2)nc2ccccc21` it was 6.08%. With `CSc1nc2ccccc2n1CC(=O)Nc1c(C)n(C)n(-c2ccccc2)c1=O`, the inhibition was -4.84%. For the compound `CCOc1ccc(CN2C(=O)c3ccccc3C2C(=O)NC(C)CC)cc1OC` (configuration not stated), the inhibition was 2.03%. For the compound `O=C(NCc1ccco1)c1ccc(-c2ccccc2Cl)o1`, the inhibition was -1.96%.

Turning to `COc1ccc(CCC(=O)OC(C)C(=O)c2ccc(C)cc2)cc1` (configuration not stated), the inhibition is -2.54%. Regarding `Cc1noc2ncnc(Sc3c(Cl)cccc3Cl)c12`, the inhibition was 47.8%. Take `COc1ccc(Sc2ncnc3onc(C)c23)cc1`: the inhibition was 3.37%.

With `O=C(O)/C=C/C(=O)Nc1ccccc1-c1ccccc1NC(=O)/C=C/C(=O)O`, the inhibition was 3.08%.

As for `CCn1nc(C)c(CCC(=O)O)c1C`, the inhibition was 4.75%.

Turning to `Cc1ccc(/C=C/C(=O)OCC(=O)NCCc2ccc(S(N)(=O)=O)cc2)o1`, the inhibition is -0.03%. In the case of `COc1ccc(/C=N/Nc2ncnc3scc(-c4ccccc4)c23)cc1OC`, the inhibition is -0.49%. Regarding `COc1cccc(/C=N/Nc2ncnc3scc(-c4ccccc4)c23)c1OC`, the inhibition was 8.3%.

As for `CC1CCCCN1C(=O)Nc1ccccc1Cl` (configuration not stated), the inhibition was -0.25%. For `O=S(=O)(c1ccc(S(=O)(=O)N2CCN3CCCC3C2)cc1)N1CCCC1` (configuration not stated), the inhibition was -15.1%. As to `CCOC(=O)c1sc(NC(=O)CSc2nc3ccccc3s2)c(C(=O)OCC)c1C`, the inhibition is 12.6%. Take `Cc1c(O)cc2n(c1=O)-c1ccc(Cl)cc1C2(C)C`: the inhibition is -11.1%.

As to `CCc1c(O)cc2n(c1=O)-c1ccc(Cl)cc1C2(C)C`, the inhibition was -2.84%. Next, `Cc1ccsc1C1Nc2ccc3ncccc3c2C2=C1C(=O)CCC2` (configuration not stated): 2.32%; `O=C(Nc1ccc(Cl)cn1)Nc1ccccc1F`: -4.27%.

(Values after PubChem BioAssay AID449762 (Southern Research Specialized Biocontainment Screening …, 2010).)
